Experimental findings from PubChem BioAssay (EPA / NIEHS) are described below.

For assay [1], the target named is Cytochrome P450 3A4 (Homo sapiens) (UniProt P08684). Briefly: NVS_ADME_hCYP3A4: NovaScreen (NVS) CYP450-related Enzyme Activity (ADME) Assay for human CYP3A4 (AID 2283110). In short, it runs like this:
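Activity is derived from decreased fluorescence intensity relative to acetonitrile, measured 0.33 hour after dosing insect-cell-expressed CYP3A4 in a cell-free format. Screening used 10 uM in duplicate before concentration-response follow-up.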

Assay [2] addresses Cytochrome P450 2C19 (Homo sapiens) (UniProt P33261). Put plainly: NVS_ADME_hCYP2C19: NovaScreen (NVS) CYP450-related Enzyme Activity (ADME) Assay for human CYP2C19 (AID 2283113).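 On AC50: potency for inhibition seen as loss of fluorescent signal.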 In short, it runs like this: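 Biochemical CYP2C19 inhibition screen: insect-cell recombinant protein plus fluorescent substrate, 1 h, fluorescence intensity. Acetonitrile defined baseline activity. Single 10 uM concentration in duplicate, with concentration-response follow-up for actives.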

Assay [3] addresses human Caspase 5 (CASP5), CASP5 (gene 838) (UniProt P51878). Put plainly: NVS_ENZ_hCASP5: NovaScreen (NVS) Enzymatic Assay for human Caspase 5 (CASP5) (AID 2283137). In short, it runs like this:
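Chemicals were first tested in duplicate at 25 uM against recombinant caspase 5 from E. coli. Activity was read by fluorescence intensity 2 hours after dosing. Those passing a preset inhibition threshold were retested in singleton concentration-response up to 50 uM.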

The target of assay [4] is human Beta-secretase (BACE), BACE1 (gene 23621) (UniProt P56817). Briefly: NVS_ENZ_hBACE: NovaScreen (NVS) Enzymatic Assay for human Beta-secretase (BACE) (AID 2283140).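 Further: hits are inhibitors that reduce fluorescent substrate signal versus DMSO.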 In short, it runs like this:
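Fluorescence intensity read-out of protease activity defines this endpoint; signal loss relative to DMSO baseline marks inhibition. Recombinant enzyme from SF9 cells, cell-free format, 1 h exposure. Single-concentration duplicate screen (25 uM) precedes concentration-series follow-up.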

For assay [5], the target named is human Caspase 4 (CASP4), CASP4 (gene 837) (UniProt P49662). Put plainly: NVS_ENZ_hCASP4: NovaScreen (NVS) Enzymatic Assay for human Caspase 4 (CASP4) (AID 2283143). In short, it runs like this:
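Compounds were first tested in duplicate at 25 uM, and hits were titrated singly to a 50 uM maximum. Recombinant protease from E. coli was read by fluorescence 2 h post-dose, and activity loss was fitted against the DMSO baseline.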

Assay [6] addresses human Dual Specificity Protein Phosphatase 3 (DUSP3), DUSP3 (gene 1845) (UniProt P51452). Put plainly: NVS_ENZ_hDUSP3: NovaScreen (NVS) Enzymatic Assay for human Dual Specificity Protein Phosphatase 3 (DUSP3) (AID 2283152).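 Further: phosphatase activity of recombinant human DUSP3 on a fluorogenic substrate without cells.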 In short, it runs like this:
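Cell-free fluorescence-intensity enzyme activity assay with recombinant protein and substrate; loss of signal fitted relative to DMSO baseline. Primary screen in duplicate at 25 uM, actives then run in concentration series; measured 0 h after dosing.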

Assay [7] addresses human Elastase, ELANE (gene 1991) (UniProt P08246). Put plainly: NVS_ENZ_hElastase: NovaScreen (NVS) Enzymatic Assay for human Elastase (AID 2283153). In short, it runs like this: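 Concentration-response to 50 uM max, run singly for chemicals passing a threshold (e.g., 30% inhibition) in a duplicate 25 uM single-point screen. Neutrophil-derived human elastase, absorbance read-out of enzyme activity at 1.5 h; DMSO baseline.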

Assay [8] has as its target human CYP2D6, CYP2D6 (gene 1565) (UniProt P10635). Briefly: NVS_ADME_hCYP2D6: NovaScreen (NVS) CYP450-related Enzyme Activity (ADME) Assay for human CYP2D6 (AID 2283107). In short, it runs like this: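 Biochemical fluorescence assay, insect-cell-derived enzyme. Read at 1 h; inhibition taken from loss of signal against acetonitrile. Screened at 10 uM in duplicate, with concentration series for actives.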

For assay [9], the target named is human CYP2C9, CYP2C9 (gene 1559) (UniProt P11712). Put plainly: NVS_ADME_hCYP2C9: NovaScreen (NVS) CYP450-related Enzyme Activity (ADME) Assay for human CYP2C9 (AID 2283108). In short, it runs like this: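 Cell-free assay of recombinant human CYP2C9 produced in Sf9 cells, with enzyme activity read by fluorescence intensity 0.75 h after compound addition. Loss of signal versus an acetonitrile negative control indicates inhibition. Primary screen used 10 uM in duplicate; actives were retested in concentration series.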

For the next assay, the target named is Caspase-3 (Homo sapiens) (UniProt P42574). Briefly: NVS_ENZ_hCASP3: NovaScreen (NVS) Enzymatic Assay for human Caspase 3 (CASP3) (AID 2283139). In short, it runs like this: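 Single-concentration screening at 25 uM in duplicate, with concentration-response follow-up to a 50 uM maximum for chemicals passing the threshold. Caspase-3 (human, E. coli-expressed) activity was read as substrate fluorescence after 1 h, with loss of signal relative to DMSO.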

The target of assay [10] is human Caspase 8 (CASP8), CASP8 (gene 841) (UniProt Q14790). Put plainly: NVS_ENZ_hCASP8: NovaScreen (NVS) Enzymatic Assay for human Caspase 8 (CASP8) (AID 2283146). In short, it runs like this: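 The primary screen tested compounds in duplicate at a single 25 uM concentration, with actives followed up in concentration series. Activity of recombinant (E. coli) protease was measured by fluorescence 1 h post-dose, as signal loss against DMSO.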

Assay [11] has as its target human Esterase Plasma (ES), BCHE (gene 590) (UniProt P06276). Briefly: NVS_ENZ_hES: NovaScreen (NVS) Enzymatic Assay for human Esterase Plasma (ES) (AID 2283157). In short, it runs like this:
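Screening ran at 25 uM in duplicate, followed by singleton concentration series reaching 50 uM for actives. Human plasma protein, colorimetric detection, 0.25 h exposure, DMSO negative control.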

The target in assay [12] is human AKT serine/threonine Kinase 1 (AKT1), AKT1 (gene 207) (UniProt P31749). Briefly: NVS_ENZ_hAKT1: NovaScreen (NVS) Enzymatic Assay for human AKT serine/threonine Kinase 1 (AKT1) (AID 2283138). In short, it runs like this:
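Compounds were first tested in duplicate at 25 uM, and those passing a threshold such as 30% inhibition were run in concentration-response to a maximum of 50 uM. Enzyme activity was measured after 1 h by fluorescence following substrate/product mobility-shift separation.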

Assay [13] addresses human AKT serine/threonine Kinase 2 (AKT2), AKT2 (gene 208) (UniProt P31751). Put plainly: NVS_ENZ_hAKT2: NovaScreen (NVS) Enzymatic Assay for human AKT serine/threonine Kinase 2 (AKT2) (AID 2283141). In short, it runs like this:
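Cell-free fluorescence/electrophoretic mobility shift readout of recombinant human AKT2 activity, 1 h after chemical dosing. Duplicate primary screen at 25 uM, then singleton concentration-response up to 50 uM; loss of signal versus DMSO baseline.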

The next assay addresses CDK2 (gene 1017) (UniProt P24941). Put plainly: NVS_ENZ_hCDK2: NovaScreen (NVS) Enzymatic Assay for human Cyclin-Cependent Kinase 2 (CDK2) (AID 2283144). In short, it runs like this: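 Compounds screened in duplicate at 25 uM, then in singleton concentration-response to a maximum of 50 uM, against recombinant CDK2; kinase activity read 1 hr after dosing by fluorescence with mobility-shift separation of substrate and product.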

For assay [14], the target named is human Casein Kinase 1-delta (CK1D), CSNK1D (gene 1453) (UniProt P48730). Put plainly: NVS_ENZ_hCK1D: NovaScreen (NVS) Enzymatic Assay for human Casein Kinase 1-delta (CK1D) (AID 2283148). In short, it runs like this:
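Recombinant human CK1-delta, cell-free; fluorescent substrate with electrophoretic mobility-shift separation of product, read 1 h after dosing. Single 25 uM duplicate screen, then concentration-response up to 50 uM; loss of signal vs DMSO.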

Assay [15] has as its target human Colony Stimulating Factor 1 Receptor (CSF1R), CSF1R (gene 1436) (UniProt P07333). Put plainly: NVS_ENZ_hCSF1R: NovaScreen (NVS) Enzymatic Assay for human Colony Stimulating Factor 1 Receptor (CSF1R) (AID 2283150). In short, it runs like this:
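Compounds screened in duplicate at 25 uM, then concentration-response (top 50 uM) for those passing threshold such as 30% inhibition; recombinant CSF1R activity measured 1 h post-dosing via fluorescent substrate/product mobility-shift separation, loss of signal versus DMSO.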

In assay [16] the target is human FYN Proto-Oncogene, Src family Tyrosine Kinase (Fyn), FYN (gene 2534) (UniProt P06241). Put plainly: NVS_ENZ_hFyn: NovaScreen (NVS) Enzymatic Assay for human FYN Proto-Oncogene, Src family Tyrosine Kinase (Fyn) (AID 2283161). In short, it runs like this:
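Cell-free kinase activity read by fluorescence after mobility-shift separation of substrate and product, 1 h post-dose. Initial single concentration 25 uM in duplicate, then concentration-response follow-up; DMSO baseline.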

Assay [17] concerns the target human Ephrin type-A Receptor 1 (EphA1), EPHA1 (gene 2041) (UniProt P21709). Briefly: NVS_ENZ_hEphA1: NovaScreen (NVS) Enzymatic Assay for human Ephrin type-A Receptor 1 (EphA1) (AID 2283158).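 Further: activity is signal loss versus DMSO meaning EphA1 kinase inhibition.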 In short, it runs like this: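 Here the EphA1 protein is recombinant and the substrate fluorescent, with electrophoretic separation before fluorescence detection at 1 hour. Signal loss against DMSO defines activity; plate controls included; follow-up concentration series reach 50 uM.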

The structures appear in SMILES notation. Records with an inconclusive call do not appear. The source made the active and inactive calls. How the source made its calls: active means hit-call score of the fitted dose curve at least 0.9, where 1 is the maximum; inconclusive means response in the unintended direction; inactive means score below 0.9.

The term AC50 denotes the midpoint of the concentration-response curve, whichever way the signal moves.

Chain of Cytochrome P450 3A4 (Homo sapiens) (P08684 whole entry, looked up): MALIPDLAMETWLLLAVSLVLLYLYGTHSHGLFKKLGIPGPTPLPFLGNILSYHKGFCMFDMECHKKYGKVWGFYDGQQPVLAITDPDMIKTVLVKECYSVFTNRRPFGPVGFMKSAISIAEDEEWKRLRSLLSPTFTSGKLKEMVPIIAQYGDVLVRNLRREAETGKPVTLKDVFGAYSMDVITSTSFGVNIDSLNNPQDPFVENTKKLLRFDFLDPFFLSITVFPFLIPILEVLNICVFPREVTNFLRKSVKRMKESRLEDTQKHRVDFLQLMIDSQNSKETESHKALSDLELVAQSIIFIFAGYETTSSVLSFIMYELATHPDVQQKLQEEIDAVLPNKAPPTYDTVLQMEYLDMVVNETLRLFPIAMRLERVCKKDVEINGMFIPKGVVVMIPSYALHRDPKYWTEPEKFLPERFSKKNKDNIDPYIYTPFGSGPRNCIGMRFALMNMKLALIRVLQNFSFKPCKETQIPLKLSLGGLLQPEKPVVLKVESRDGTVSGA
Chain of human Beta-secretase (BACE), BACE1 (gene 23621) (P56817 whole entry, looked up): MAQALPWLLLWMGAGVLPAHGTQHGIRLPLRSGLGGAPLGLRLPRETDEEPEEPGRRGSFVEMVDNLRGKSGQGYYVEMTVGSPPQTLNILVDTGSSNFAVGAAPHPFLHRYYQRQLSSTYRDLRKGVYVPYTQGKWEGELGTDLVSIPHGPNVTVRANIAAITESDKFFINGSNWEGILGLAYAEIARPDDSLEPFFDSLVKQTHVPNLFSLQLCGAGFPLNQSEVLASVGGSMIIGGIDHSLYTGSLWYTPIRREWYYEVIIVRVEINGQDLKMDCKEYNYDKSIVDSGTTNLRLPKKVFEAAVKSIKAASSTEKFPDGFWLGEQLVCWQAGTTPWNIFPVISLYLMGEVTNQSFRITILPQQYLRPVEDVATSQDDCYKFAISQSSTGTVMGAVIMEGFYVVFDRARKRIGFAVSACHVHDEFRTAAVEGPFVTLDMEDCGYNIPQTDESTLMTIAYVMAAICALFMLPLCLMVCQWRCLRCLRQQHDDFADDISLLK
Chain of human AKT serine/threonine Kinase 1 (AKT1), AKT1 (gene 207) (P31749 whole entry, looked up): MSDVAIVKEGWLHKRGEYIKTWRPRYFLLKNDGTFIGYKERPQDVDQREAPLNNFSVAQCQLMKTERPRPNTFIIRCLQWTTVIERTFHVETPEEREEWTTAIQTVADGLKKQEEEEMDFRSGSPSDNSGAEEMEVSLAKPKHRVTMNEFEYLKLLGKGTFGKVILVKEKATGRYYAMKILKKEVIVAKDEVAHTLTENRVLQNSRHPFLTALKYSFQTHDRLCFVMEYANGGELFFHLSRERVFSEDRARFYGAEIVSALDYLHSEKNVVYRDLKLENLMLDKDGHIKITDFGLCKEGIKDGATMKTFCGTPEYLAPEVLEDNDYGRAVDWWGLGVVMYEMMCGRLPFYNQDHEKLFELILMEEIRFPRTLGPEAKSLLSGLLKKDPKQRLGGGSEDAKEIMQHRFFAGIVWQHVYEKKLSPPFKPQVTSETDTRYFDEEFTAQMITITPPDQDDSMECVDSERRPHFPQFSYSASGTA
Chain of human Elastase, ELANE (gene 1991) (P08246 whole entry, looked up): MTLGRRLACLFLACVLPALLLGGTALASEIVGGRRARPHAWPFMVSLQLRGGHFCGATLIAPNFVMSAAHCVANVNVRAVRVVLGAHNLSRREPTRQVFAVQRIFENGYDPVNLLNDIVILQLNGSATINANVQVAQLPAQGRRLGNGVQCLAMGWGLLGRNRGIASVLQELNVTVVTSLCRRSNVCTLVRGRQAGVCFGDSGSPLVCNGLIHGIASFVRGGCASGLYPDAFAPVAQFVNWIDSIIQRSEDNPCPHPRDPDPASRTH
Chain of human Caspase 5 (CASP5), CASP5 (gene 838) (P51878 whole entry, looked up): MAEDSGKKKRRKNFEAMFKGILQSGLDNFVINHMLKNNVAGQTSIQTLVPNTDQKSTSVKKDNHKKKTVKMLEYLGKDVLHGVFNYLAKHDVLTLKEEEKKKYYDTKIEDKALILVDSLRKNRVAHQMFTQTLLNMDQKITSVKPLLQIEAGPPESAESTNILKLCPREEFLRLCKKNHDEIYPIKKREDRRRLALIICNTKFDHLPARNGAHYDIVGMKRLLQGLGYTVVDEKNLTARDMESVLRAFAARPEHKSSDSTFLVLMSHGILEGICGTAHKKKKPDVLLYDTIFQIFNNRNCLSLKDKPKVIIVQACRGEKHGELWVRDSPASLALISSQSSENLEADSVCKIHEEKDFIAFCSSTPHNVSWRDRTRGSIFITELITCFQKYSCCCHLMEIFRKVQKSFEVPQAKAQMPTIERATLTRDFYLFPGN
Chain of human CYP2C9, CYP2C9 (gene 1559) (P11712 whole entry, looked up): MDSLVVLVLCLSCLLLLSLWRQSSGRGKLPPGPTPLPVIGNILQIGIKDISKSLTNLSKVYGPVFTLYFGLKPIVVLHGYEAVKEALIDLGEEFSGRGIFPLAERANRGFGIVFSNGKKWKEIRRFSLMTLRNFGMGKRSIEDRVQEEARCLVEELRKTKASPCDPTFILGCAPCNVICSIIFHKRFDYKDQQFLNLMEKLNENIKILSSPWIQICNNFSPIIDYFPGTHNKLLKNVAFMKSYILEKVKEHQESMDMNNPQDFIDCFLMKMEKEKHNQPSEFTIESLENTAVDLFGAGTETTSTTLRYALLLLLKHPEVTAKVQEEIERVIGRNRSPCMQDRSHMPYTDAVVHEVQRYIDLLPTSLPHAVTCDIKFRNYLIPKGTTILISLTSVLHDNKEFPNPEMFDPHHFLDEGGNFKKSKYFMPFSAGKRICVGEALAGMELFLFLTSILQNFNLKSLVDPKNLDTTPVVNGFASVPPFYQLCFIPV
Chain of human Dual Specificity Protein Phosphatase 3 (DUSP3), DUSP3 (gene 1845) (P51452 whole entry, looked up): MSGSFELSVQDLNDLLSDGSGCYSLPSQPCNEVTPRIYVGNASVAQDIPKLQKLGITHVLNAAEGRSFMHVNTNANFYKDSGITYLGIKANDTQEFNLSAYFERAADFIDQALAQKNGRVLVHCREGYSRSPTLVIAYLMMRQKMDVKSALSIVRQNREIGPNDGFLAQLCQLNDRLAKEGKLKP
Chain of human FYN Proto-Oncogene, Src family Tyrosine Kinase (Fyn), FYN (gene 2534) (P06241 whole entry, looked up): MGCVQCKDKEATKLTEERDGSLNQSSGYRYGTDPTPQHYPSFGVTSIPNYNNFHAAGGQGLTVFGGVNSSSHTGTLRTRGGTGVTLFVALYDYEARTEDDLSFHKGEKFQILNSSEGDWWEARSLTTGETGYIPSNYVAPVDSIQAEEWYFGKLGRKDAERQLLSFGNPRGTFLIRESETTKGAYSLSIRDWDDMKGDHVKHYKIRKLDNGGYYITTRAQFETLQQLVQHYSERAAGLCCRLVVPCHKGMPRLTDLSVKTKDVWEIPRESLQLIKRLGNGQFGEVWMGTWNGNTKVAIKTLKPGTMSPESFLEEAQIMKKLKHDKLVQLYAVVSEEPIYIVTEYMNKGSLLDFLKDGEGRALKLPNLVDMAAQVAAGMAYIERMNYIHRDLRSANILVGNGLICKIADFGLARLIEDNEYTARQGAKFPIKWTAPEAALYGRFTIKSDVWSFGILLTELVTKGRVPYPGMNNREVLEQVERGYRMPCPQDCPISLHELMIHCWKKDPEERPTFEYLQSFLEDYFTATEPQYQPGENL
Chain of human Colony Stimulating Factor 1 Receptor (CSF1R), CSF1R (gene 1436) (P07333 whole entry, looked up): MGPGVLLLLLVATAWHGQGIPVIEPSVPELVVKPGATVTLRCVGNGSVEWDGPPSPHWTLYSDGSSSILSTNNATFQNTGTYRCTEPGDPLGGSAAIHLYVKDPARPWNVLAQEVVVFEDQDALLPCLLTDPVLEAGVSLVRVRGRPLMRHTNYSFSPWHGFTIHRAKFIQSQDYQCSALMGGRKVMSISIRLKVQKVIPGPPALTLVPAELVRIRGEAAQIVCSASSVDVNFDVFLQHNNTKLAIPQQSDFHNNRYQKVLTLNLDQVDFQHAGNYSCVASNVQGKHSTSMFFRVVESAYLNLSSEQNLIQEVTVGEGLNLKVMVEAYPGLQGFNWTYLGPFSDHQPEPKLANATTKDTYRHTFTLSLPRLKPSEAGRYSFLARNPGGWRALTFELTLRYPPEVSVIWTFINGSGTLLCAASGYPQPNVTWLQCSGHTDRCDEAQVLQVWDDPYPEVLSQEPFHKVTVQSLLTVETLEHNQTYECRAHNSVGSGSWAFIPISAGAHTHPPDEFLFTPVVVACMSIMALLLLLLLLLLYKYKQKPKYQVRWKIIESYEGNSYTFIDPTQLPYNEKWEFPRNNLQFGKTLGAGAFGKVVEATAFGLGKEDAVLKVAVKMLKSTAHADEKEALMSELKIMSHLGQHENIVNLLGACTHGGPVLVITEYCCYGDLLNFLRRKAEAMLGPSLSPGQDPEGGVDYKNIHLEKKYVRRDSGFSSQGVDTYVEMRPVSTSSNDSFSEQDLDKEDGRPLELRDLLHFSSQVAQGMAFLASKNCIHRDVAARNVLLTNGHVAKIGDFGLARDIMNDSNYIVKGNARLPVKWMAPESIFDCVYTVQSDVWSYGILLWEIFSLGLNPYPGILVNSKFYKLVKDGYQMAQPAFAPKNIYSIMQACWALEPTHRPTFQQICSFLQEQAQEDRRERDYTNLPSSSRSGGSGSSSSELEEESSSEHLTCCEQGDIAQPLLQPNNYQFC
Chain of human Casein Kinase 1-delta (CK1D), CSNK1D (gene 1453) (P48730 whole entry, looked up): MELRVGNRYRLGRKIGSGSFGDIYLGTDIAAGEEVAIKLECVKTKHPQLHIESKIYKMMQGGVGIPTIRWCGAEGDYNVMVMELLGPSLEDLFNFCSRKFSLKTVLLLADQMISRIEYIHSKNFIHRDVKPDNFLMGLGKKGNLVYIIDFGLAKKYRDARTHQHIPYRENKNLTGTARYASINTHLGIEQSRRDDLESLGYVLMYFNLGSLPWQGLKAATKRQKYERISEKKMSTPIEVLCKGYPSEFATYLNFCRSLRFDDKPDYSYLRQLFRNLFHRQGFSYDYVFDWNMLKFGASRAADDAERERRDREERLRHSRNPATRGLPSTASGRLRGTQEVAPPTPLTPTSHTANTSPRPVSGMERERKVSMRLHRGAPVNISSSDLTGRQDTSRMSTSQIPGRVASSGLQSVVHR

On to `Cc1oc(-c2ccccc2)nc1CCOc1ccc(C[C@H](Nc2ccccc2C(=O)c2ccccc2)C(=O)O)cc1`, for which the call in assay [1], in assay [2] and in assay [5] was inactive. Further, the AC50 in assay [3] is 8.25 µM (active); in assay [4], 1.17 µM (active); in assay [6], 14.9 µM (active); in assay [7] it was 10.6 µM (active).
With `Oc1cc2ccccc2c2ccccc12`, the AC50 in assay [8] was 136 nM (active); in [9], 0.235 µM (active); in assay [1], 6.68 µM (active); in assay [2], 0.872 µM (active); in [3] it was 6.88 µM (active); with Caspase-3 (Homo sapiens), 12.6 µM (active). The AC50 in assay [11] was 14.1 µM (active). Moreover, the outcome in assay [5] and in assay [10] was inactive.
Regarding `COc1ccc([N+](=O)[O-])cc1N`, the molecule was classed as inactive in assay [2].
As for `CCCCCCCCCCCCc1ccccc1S(=O)(=O)O`, the AC50 was 5.06 µM (active) in assay [9]; 29.1 µM (active) in [12]; 2.23 µM (active) in assay [4]; 40.2 µM (active) in assay [13]; 17.4 µM (active) in assay [14]; 17.3 µM (active) in [15]. Moreover, in assay [7], the AC50 is 38 µM (active). The call with CDK2 (gene 1017) was inactive.
On to `CCC(=C(c1ccc(O)cc1)c1ccc(OCCN(C)C)cc1)c1ccccc1`, for which the AC50 is 3.91 µM (active) in [2] and 16.1 µM (active) in [4]. Moreover, the result in [12] and in assay [16] was inactive.
As to `O=C(O)Cc1cc(I)c(Oc2cc(I)c(O)c(I)c2)c(I)c1`, the outcome (in [1]; in assay [2]; in assay [4]; with CDK2 (gene 1017); in [14]; in [15]) was inactive. Further, the molecule was classed as inactive in [17] and in assay [16]. Moreover, the AC50 was 11 µM (active) in [6] and 18.5 µM (active) in [7].
For `CC[C@H](C)[C@@H](C(=O)O)n1sc2ccccc2c1=O`, the AC50 in assay [2] is 13.4 µM (active).
In the case of `Nc1cccc2c(N)cccc12`, the AC50 is 3620 nM (active) in [8]; 6.16 µM (active) in [9]; 3.08 µM (active) in assay [2]; 3.13 µM (active) in [12]; 19.5 µM (active) in assay [4]. Also, the outcome in assay [7] was inactive.
`Cc1cc(C)c(O)c(C)c1`: the outcome in [2] was inactive.
Consider `NC(=O)N1C(=O)C(C(=O)c2cc(Cl)cs2)c2cc(F)c(Cl)cc21` (centres undefined), for which the AC50 in assay [9] was 15.7 µM (active); in assay [4], 0.139 µM (active); in assay [6], 12.2 µM (active); in [7], 16.9 µM (active). Moreover, the outcome in assay [1], in [2] and in assay [3] was inactive.
